The panel holds about 83,000 compounds, 20% with a hit somewhere; the sample as a whole holds those more often.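 Cell lines were cultured in 96-well plates, exposed to a single compound concentration, and assessed for percent growth 48 hours later.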 Values without a mark were called inactive. The source made the active and inactive calls. The calls were made as follows: active = growth percent below 10; inactive = the rest.
Key:
Assay in all cases: NCI-60 one-dose screen, 48 h (100 = growth as untreated, 0 = no growth, -100 = all killed)
Details in all cases: 10 µM
NCI-H23 lung = tested on: NCI-H23 lung
NCI-H226 lung = tested on: NCI-H226 lung
HOP-62 NSCLC = tested on: HOP-62 NSCLC
NCI-H460 lung = tested on: NCI-H460 lung
HOP-92 NSCLC = tested on: HOP-92 NSCLC
NCI-H522 lung = tested on: NCI-H522 lung
A549/ATCC NSCLC = tested on: A549/ATCC NSCLC
786-0 renal = tested on: 786-0 renal
COLO 205 colon = tested on: COLO 205 colon

## CN(C)CCOc1cccc(-c2nc3sccn3c2-c2ccnc(S(C)(=O)=O)n2)c1
NCI-H23 lung
  growth: 100%
NCI-H226 lung
  growth: 92.3%
HOP-62 NSCLC
  growth: 79%
NCI-H460 lung
  growth: 94.9%
HOP-92 NSCLC
  growth: 53.7%
NCI-H522 lung
  growth: 103%
A549/ATCC NSCLC
  growth: 97.9%
786-0 renal
  growth: 95.9%
COLO 205 colon
  growth: 106%

## COc1ccc(-c2cc(-c3ccc(Cl)cc3)nc(SCCCC(=O)NO)n2)cc1OC
NCI-H23 lung
  growth: -8.91% (active)
NCI-H226 lung
  growth: -5.3% (active)
HOP-62 NSCLC
  growth: 2.14% (active)
NCI-H460 lung
  growth: -17.7% (active)
HOP-92 NSCLC
  growth: -0.324% (active)
NCI-H522 lung
  growth: -5.35% (active)
A549/ATCC NSCLC
  growth: 8.3% (active)
786-0 renal
  growth: 4.57% (active)
COLO 205 colon
  growth: 6.86% (active)

## COc1cc2cc(Oc3ccc(NC(=O)c4cc(C(F)(F)F)cc(C(F)(F)F)c4)cc3)c(C)nc2cc1OC
NCI-H23 lung
  growth: 32.6%
NCI-H226 lung
  growth: 53.6%
HOP-62 NSCLC
  growth: 84.7%
NCI-H460 lung
  growth: 26.9%
HOP-92 NSCLC
  growth: -6.21% (active)
NCI-H522 lung
  growth: 34%
A549/ATCC NSCLC
  growth: 30.7%
786-0 renal
  growth: 64.5%
COLO 205 colon
  growth: 51.7%

## COc1cc(/C=C/c2cc(/C=C/c3ccc(O)c(OC)c3)n(C(=O)Nc3ccccc3Cl)n2)ccc1O
NCI-H23 lung
  growth: -25.8% (active)
NCI-H226 lung
  growth: -3.72% (active)
HOP-62 NSCLC
  growth: 8.39% (active)
NCI-H460 lung
  growth: 7.39% (active)
HOP-92 NSCLC
  growth: -14.4% (active)
NCI-H522 lung
  growth: -18.7% (active)
A549/ATCC NSCLC
  growth: 8.75% (active)
786-0 renal
  growth: -14.8% (active)
COLO 205 colon
  growth: -73.5% (active)

## Cc1c(Cl)cccc1NC(=O)CN1CCOCC1
NCI-H23 lung
  growth: 95.9%
NCI-H226 lung
  growth: 106%
HOP-62 NSCLC
  growth: 93%
NCI-H460 lung
  growth: 100%
HOP-92 NSCLC
  growth: 118%
NCI-H522 lung
  growth: 75.1%
A549/ATCC NSCLC
  growth: 106%
786-0 renal
  growth: 99.7%
COLO 205 colon
  growth: 108%

## CC(CN(C)C)Oc1ccccc1NC1=C(Cl)C(=O)C(Nc2ccccc2OC(C)CN(C)C)=C(Cl)C1=O (configuration not stated)
NCI-H23 lung
  growth: -70.7% (active)
NCI-H226 lung
  growth: -94.4% (active)
HOP-62 NSCLC
  growth: -97.6% (active)
NCI-H460 lung
  growth: -4.55% (active)
HOP-92 NSCLC
  growth: -60.7% (active)
NCI-H522 lung
  growth: -73.4% (active)
A549/ATCC NSCLC
  growth: 1.98% (active)
786-0 renal
  growth: -71.5% (active)
COLO 205 colon
  growth: -67.3% (active)

## COc1cc(-c2nn(-c3ccc(NC(=O)NCCCNC(=O)c4ccccc4)cc3)cc2-c2ccncc2)ccc1Cl
NCI-H23 lung
  growth: 28.8%
NCI-H226 lung
  growth: 56.1%
HOP-62 NSCLC
  growth: 41.5%
NCI-H460 lung
  growth: 6.81% (active)
HOP-92 NSCLC
  growth: -0.43% (active)
NCI-H522 lung
  growth: 3.7% (active)
A549/ATCC NSCLC
  growth: 26%
786-0 renal
  growth: 14.8%
COLO 205 colon
  growth: -43.4% (active)

## N#Cc1ccc(C(=O)CSc2nccc(Nc3ccc(C(=O)O)cc3)n2)cc1
NCI-H23 lung
  growth: 100%
NCI-H226 lung
  growth: 101%
HOP-62 NSCLC
  growth: 108%
NCI-H460 lung
  growth: 104%
HOP-92 NSCLC
  growth: 104%
NCI-H522 lung
  growth: 94.4%
A549/ATCC NSCLC
  growth: 102%
786-0 renal
  growth: 104%
COLO 205 colon
  growth: 110%

## C[C@@H](C[C@H](CCO)c1ccccc1)c1ccc2ccccc2c1
NCI-H23 lung
  growth: -65.1% (active)
NCI-H226 lung
  growth: -65.7% (active)
HOP-62 NSCLC
  growth: -55% (active)
NCI-H460 lung
  growth: -48.5% (active)
HOP-92 NSCLC
  growth: -95.6% (active)
NCI-H522 lung
  growth: -53.9% (active)
A549/ATCC NSCLC
  growth: -81.4% (active)
786-0 renal
  growth: -90.6% (active)
COLO 205 colon
  growth: -86.9% (active)

## CC[C@@H](C(=O)[C@@H](C)[C@@H](O)[C@H](C)[C@@H]1O[C@@H]([C@@H](CC)C(=O)O)CC[C@@H]1C)C1O[C@]2(C=CC(=O)[C@]3(CC[C@@](C)([C@H]4CC[C@](O)(CC)[C@H](C)O4)O3)O2)[C@H](C)C[C@@H]1C (some centres not stated)
NCI-H23 lung
  growth: 30.5%
NCI-H226 lung
  growth: 28.3%
HOP-62 NSCLC
  growth: 41.9%
NCI-H460 lung
  growth: 23.8%
HOP-92 NSCLC
  growth: 73.5%
NCI-H522 lung
  growth: 24.6%
A549/ATCC NSCLC
  growth: 28.3%
786-0 renal
  growth: 24.7%
COLO 205 colon
  growth: 10.1%

## c1ccc2c(c1)Cc1ccccc1N2CCN1CCCCC1
NCI-H23 lung
  growth: 90%
NCI-H226 lung
  growth: 103%
HOP-62 NSCLC
  growth: 84.1%
NCI-H460 lung
  growth: 107%
HOP-92 NSCLC
  growth: 85.8%
NCI-H522 lung
  growth: 75.2%
A549/ATCC NSCLC
  growth: 89.9%
786-0 renal
  growth: 95.3%
COLO 205 colon
  growth: 82.2%

## O=C(O)Cc1ccc(O)c(O)c1
NCI-H23 lung
  growth: 103%
NCI-H226 lung
  growth: 98.2%
HOP-62 NSCLC
  growth: 99.3%
NCI-H460 lung
  growth: 100%
HOP-92 NSCLC
  growth: 109%
NCI-H522 lung
  growth: 106%
A549/ATCC NSCLC
  growth: 102%
786-0 renal
  growth: 105%
COLO 205 colon
  growth: 103%

## COc1ccc2cc(-c3nc4ccccc4s3)c(Cl)nc2c1OC
NCI-H23 lung
  growth: 84.4%
NCI-H226 lung
  growth: 93.9%
HOP-62 NSCLC
  growth: 90.7%
NCI-H460 lung
  growth: 98.4%
HOP-92 NSCLC
  growth: 85.3%
NCI-H522 lung
  growth: 101%
A549/ATCC NSCLC
  growth: 110%
786-0 renal
  growth: 119%
COLO 205 colon
  growth: 98%

— PubChem BioAssay (NCI)
